USP28 inh: blocks human USP28 ubiquitin-rhodamine cleavage; purified USP28, Ub-rhodamine cleavage fluorescence, 30 min; Q96RU2; AID 1645857; actives 3% (n = 47,000); inhibition, % at 25 µM
USP17 inh: human USP17-like deubiquitinase inhibition | A8MUK1 | purified USP17, Ub-rhodamine cleavage fluorescence, 3 h | inhibition, % at 50 µM | actives 6.5% (n = 47,000)
USP30 inh: blocks human USP30 ubiquitin-rhodamine cleavage. Q70CQ3. purified USP30, Ub-rhodamine cleavage fluorescence. inhibition, % at 25 µM. actives 5.3% (n = 47,000)
Of the large screens only hits and unclear results are named; the others gave an inactive call. An excerpt weighted towards active compounds, which were near 11% of everything screened. Cut-off read from the data, not from the text of the source: active = inhibition above about 30%; inactive = the rest.

COc1ccc(CNC(=O)CCc2c(C)c3c(C)nn(-c4ccccc4)c3n(C)c2=O)cc1	none
COC(=O)c1sc2ccccc2c1NC(=O)c1ccc(Br)s1	USP17 inh 70.2
Cc1cc(=O)n(CC(=O)Nc2ccccc2C)c(Nc2ccc(F)cc2)n1	USP30 inh 73
COc1ccc2c(c1)c(=O)c(C(=O)c1ccc(Cl)cc1)cn2CC(=O)Nc1ccc(Cl)cc1	none
Cc1noc(-c2cc(=O)n(CC(=O)Nc3ccc(F)cc3F)c3ccccc23)n1	none
Cc1ccc(C(=O)O)cc1S(=O)(=O)Nc1cc(C(=O)O)ccc1F	none
OCC1CSC(c2ccccc2O)=N1 (configuration not stated)	USP17 inh 30
CN(C)CCCN(C(=O)CS(=O)(=O)c1ccc(F)cc1)c1nc2ccccc2s1	none
O=C(NCCc1ccc(Cl)cc1)c1cccc(-n2cnc3cccnc32)c1	none
Cc1cc(C)cc(NC(=O)Cc2nc(-c3ccccn3)n[nH]2)c1	none
O=C1CCC[C@]2(CN(Cc3cnc(N4CCOCC4)nc3)C[C@H]2c2cccnc2)N1	none
CC(C)=CCC/C(C)=C/Cc1c(O)cc2c(c1O)C(=O)OC2	USP28 inh 74.4, USP17 inh 63.0
CCc1ccc(C(=O)COC(=O)c2cccnc2Nc2ccccc2F)cc1	none
Cc1nc(-c2cccs2)cc(-c2cccc(Cl)c2)c1C#N	USP30 inh 37.1
O=C1CCc2cc(S(=O)(=O)Nc3ccc(F)cc3)cc3c2N1CCC3	none
Cc1ccc(OCC(=O)NCC2(N3CCOCC3)CCCCC2)cc1	none
Cc1ccc(NCc2cc3c(C(C)(C)C)nn(-c4ccc(Cl)cc4)c3[nH]c2=O)cc1C	USP17 inh 42.8
COC(=O)c1ccc(O)c2c1CC(C)OC2=O (configuration not stated)	none
CC1(c2cc(F)ccc2F)NC(=O)N(Cc2ncc(-c3ccc(Cl)cc3)o2)C1=O (configuration not stated)	none
Cc1ccc(-c2noc3ncnc(NCc4ccco4)c23)cc1	none
Cc1ccc(S(=O)(=O)Nc2ccccc2C(=O)Nc2nc3ccc(Br)cc3s2)cc1	USP28 inh 77.2, USP17 inh 96.9, USP30 inh 75.5
Cc1n[nH]c(C)c1CC(=O)NCc1nnc(-c2nccc3ccccc23)o1	USP17 inh 40, USP30 inh 34
CC(=O)N1CCC(N(Cc2ccccc2Cl)C(=O)Nc2ccc(C)c(C)c2)CC1	none
CCOC(=O)c1ccc(NC(=O)C[n+]2cc(-c3ccc(Cl)cc3)n3c2CCC3)cc1	USP28 inh 35, USP30 inh 51
COC(=O)C1=C[C@@H](O)[C@@H](O)[C@@H](O)C1	none
CN(C)S(=O)(=O)c1cccc(C(=O)OCC(=O)NCc2ccc3c(c2)OCO3)c1	none
COC(=O)c1sc2cc([N+](=O)[O-])sc2c1NC(C)=O	none
CC(C)(C)c1nn(-c2ccc(Cl)cc2)c2[nH]c(=O)c(CNCc3ccco3)cc12	none
Cc1cc(O)c2c(c1)C(=O)c1cc(O)ccc1C2=O	none
Cc1ccc(-c2nc3c(c(SCC(N)=O)n2)COC(C)(C)C3)cc1	none
COc1ccc(-c2nc3sc4c(c3c(=O)[nH]2)CCCCCC4)c(OC)c1	USP17 inh 31, USP30 inh 34
Cc1ccc2nc(-c3ccc(C(C)C)cc3)cc(C(=O)N3CCC(Cc4ccccc4)CC3)c2c1	none
Cc1cc2c(=O)n(Cc3ccco3)c(SCC(=O)Nc3cccc(Cl)c3)nc2s1	none
COc1cc(OC)c2c(C)c(CC(=O)N[C@@H](Cc3c[nH]c4ccccc34)C(=O)O)c(=O)oc2c1	none
O=C(c1ccco1)C1C2C(=O)N(c3ccc(Br)cc3)C(=O)C2C2c3ccccc3C=CN12 (configuration not stated)	none
CCNC(=O)N1C[C@@H]2OCC(=O)N(c3ccccc3)[C@@H]2C1	none
COc1ccc(CNC(=O)C2Cn3ccnc3C3(CCN(CC(C)C)CC3)O2)cc1 (configuration not stated)	none
COc1cc(O)c2c(c1O)C(=O)c1cc(C)ncc1C2=O	USP17 inh 43.2
COCCCNc1cc(-c2cncc(-c3cccs3)c2)nc(-c2ccccc2)n1	none
Cc1ccc(OCc2nc(CC(=O)N3CCCC3)cs2)cc1	none
COc1ccc(S(=O)(=O)N2CCC(c3ncc(C)[nH]3)C2)cc1 (configuration not stated)	USP30 inh 31
Cn1c(NC(=O)c2ccccc2F)c(-c2ccc3c(c2)OCO3)c(=O)c2ccccc21	none
O=C(CN1CCC2(CCC1=O)CC(=O)c1ccccc1O2)NCc1cccnc1 (configuration not stated)	none
Cc1cccc(NS(=O)(=O)C2CCS(=O)(=O)C2)c1C (configuration not stated)	none
CC(=O)c1ccc(N2C(=O)N(Cc3cccc([N+](=O)[O-])c3)c3ccccc3S2(=O)=O)cc1	USP30 inh 53
Cc1ccc(C(=O)O)cc1NC(=O)C(Sc1cccc(NC(=O)c2cccc(Cl)c2)c1)c1ccccc1 (configuration not stated)	USP28 inh 46.7, USP17 inh 84.7, USP30 inh 91.1
Cc1cccc(C(=O)OCC(=O)Nc2ccc3[nH]c(=O)[nH]c3c2)c1	USP28 inh 48, USP17 inh 57, USP30 inh 77
